# Laboratory results taken from PubChem BioAssay AID1851 (National Center for Advancing Translational Sciences (NCATS), 2009).
# Where “and” joins values, the source holds several entries; their conditions need not be identical. Equal entries are not always repeated. Hit rate of the full screen: of about 16,000 compounds, about 5,800 (36%) were called active. Roughly 23% stayed inconclusive and do not appear here. The call rests on the fitted dose curve; in most records, active means well fitted curve in the direction sought with a large enough effect; inconclusive means small, poorly fitted or top-dose-only effect, or effect the other way; inactive means no such curve, though single readings can be large or run the other way. The list shows a part of the results.
# Molecular target: Cytochrome P450 2C19 (Homo sapiens) (UniProt P33261)
# Sequence (P33261 whole entry, looked up): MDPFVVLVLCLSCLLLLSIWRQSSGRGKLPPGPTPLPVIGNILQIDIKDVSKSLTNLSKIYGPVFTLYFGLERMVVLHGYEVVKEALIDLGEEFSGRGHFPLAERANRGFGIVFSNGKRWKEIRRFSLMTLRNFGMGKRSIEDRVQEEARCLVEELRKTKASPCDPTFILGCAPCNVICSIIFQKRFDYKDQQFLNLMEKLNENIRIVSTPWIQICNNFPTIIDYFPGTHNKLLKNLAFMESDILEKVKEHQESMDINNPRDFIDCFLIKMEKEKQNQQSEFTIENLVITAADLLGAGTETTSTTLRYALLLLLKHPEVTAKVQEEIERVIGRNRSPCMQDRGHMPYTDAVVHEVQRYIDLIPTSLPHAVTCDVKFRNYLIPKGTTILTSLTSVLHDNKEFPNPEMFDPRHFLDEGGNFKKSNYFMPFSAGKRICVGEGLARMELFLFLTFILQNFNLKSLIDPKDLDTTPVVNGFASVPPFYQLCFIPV
# Experiment: Cytochrome panel assay with activity outcomes
# Conditions: recombinant CYP, pro-luciferin dealkylation, luminescence, p450-cyp2c19; series mostly up to 57.1 µM; activity, negative = inhibition: at the top concentration
# On the % scale 0 is the no-effect control and ±100 the full control effect.
SMILES,AC50,"activity, negative = inhibition"
Cc1cc([N+](=O)[O-])ccc1NCc1ccccc1,2 µM (active),–
Cc1ccc(CSc2nnc([C@@H]3CCCN3)o2)cc1,7.08 µM (active),–
O=C(Cn1cnc2ccccc2c1=O)NCCC(=O)Nc1ccc2c(c1)OCCO2,–,-14.1% (inactive)
CCC(=O)N(Cc1ccco1)c1nc(-c2ccccc2)cs1,5.62 µM (active),–
CNc1c2c(nn1C)CCCC2,–,-23.5% (inactive)
NNC(=O)[C@@H](O)[C@H](O)[C@H](O)CO,–,16% [at 11.4 µM] (inactive)
Cc1ccc(NC(=O)CN2C(=O)N/C(=C/c3ccc(C)o3)C2=O)cc1,–,-3.63% (inactive)
CCCOc1ccc(Cn2c(C)nc([N+](=O)[O-])c2SCC(O)COC)cc1[N+](=O)[O-] (configuration not stated),2.82 µM (active),–
Cc1ccc(-c2nn(C)c(=O)c3ccccc23)cc1CNC(=O)Cn1nc(-c2ccccc2)c2ccccc2c1=O,7.94 µM (active),–
Cc1ccccc1-c1nc(-c2ccc(NC(=O)c3cccs3)cc2)no1,2.82 µM (active),–
Cc1ccc(C2CC2C(=O)NN)cc1 (configuration not stated),3.55 µM (active),–
CCNc1ncc2nc(-c3ccc(F)cc3)c(=O)n(C)c2n1,–,12.1% (inactive)
O=C(CSc1nnc2c3ccccc3c3ccccc3c2n1)Nc1ccccc1,2 µM (active),–
O=C(c1ccco1)N(CCC(c1ccccc1)c1ccco1)Cc1ccco1 (configuration not stated),3.98 µM (active),–
N=C1SCC(=O)N1c1nc(-c2ccccc2)cs1,–,-7.37% (inactive)
Cc1cc(=O)[nH]c(SCC(=O)Nc2nc3c(s2)CCCC3)n1,7.94 µM (active),–
CN(C)c1ncc2nc(-c3cccs3)c(=O)n(-c3ccccc3)c2n1,–,-10.1% (inactive)
Oc1oc(-c2ccccc2)nc1C=Nc1ccccc1,3.98 µM (active),–
Cc1c(NC(=O)CSc2nnc3c4ccccc4n(CCc4ccccc4)c3n2)c(=O)n(-c2ccccc2)n1C,25.1 µM (active),–
CC[C@@]12CCCN3CCc4c(n(c5ccccc45)C(=O)C1)[C@H]32,–,-19.6% [at 11.4 µM] (inactive)
COc1ccccc1C(c1nnnn1C(C)(C)C)N1CCCc2ccccc21 (configuration not stated),4.47 µM (active),–
Cc1ccc(S(=O)(=O)Oc2cc(N)c3c(n2)CCC3)cc1,1 µM (active),–
Cc1cc(N2CCN(C)CC2)nc2ccc(NC(=O)CCC(=O)NCc3ccco3)cc12,–,34.7% (inactive)
CC(=O)c1cn(CC(=O)Nc2c(C)cccc2C)c2ccccc12,7.08 µM (active),–
Cc1ccc(-c2nnc(-c3ccc4ccccc4c3)o2)cc1,–,10.3% [at 11.4 µM] (inactive)

SMILES,AC50,"activity, negative = inhibition"
Cc1cc(=O)oc(C)c1C(=O)NCc1cccnc1,–,12.1% (inactive)
CC(=O)N(/N=C1\Sc2ccccc2C1=O)c1ccccc1,3.16 µM (active),–
c1ccc(-c2nc(N3CCCCCC3)nc(-n3ccnc3)n2)cc1,2 µM (active),–
CC(C)NC(=O)/C(=N\O)c1ccccc1,–,5.05% (inactive)
CCc1ccc(C(=O)CN(C#N)c2nc(C)cc(C)n2)cc1,10 µM (active),–
Cn1cccc1C(=O)N1CCC2(CC1)CCN(c1ccc(-c3ccccc3)cc1)CC2,–,9.67% (inactive)
CCN(CC)c1ccc(NC(=O)c2cccc(F)c2)c(C)c1,15.8 µM (active),–
Cc1cc(NC(=O)c2nn(C)c(C)c2[N+](=O)[O-])no1,–,10.5% (inactive)
CC(NC(=O)Cn1cnc([N+](=O)[O-])n1)c1ccccc1 (configuration not stated),39.8 µM (active),–
Cc1cc2cc(CNC(=O)CC(C)C)ccc2n1C,11.2 µM (active),–
C/C(CCN1CCc2nc(-c3ccccc3)c(-c3ccccc3)cc2C1)=N\O[C@@H](C)c1cn([C@H](CO)Cc2ccccc2)nn1,–,-17.8% [at 11.4 µM] (inactive) and -16.4% [at 11.4 µM] (inactive)
C[C@@H]1NCC[C@H](CC(=O)O)[C@H]1CC(=O)O,–,4.52% [at 11.4 µM] (inactive)
O=C(O)c1ccccc1N/N=C\c1ccnc2ccccc12,15.8 µM (active),–
O=C(NC1CCCCC1)c1sc(=S)n2c1[nH]c(=O)c1ccccc12,4.47 µM (active),–
Nc1cc(Cl)ccc1Oc1ccccc1,3.98 µM (active),–
Cc1ccccc1OC/C(O)=C(\C#N)c1nc2ccccc2[nH]1,–,-17.2% (inactive)
O=C(NCc1ccc(F)cc1)C(c1ccncc1)N(C(=O)c1csnn1)C1CC1 (configuration not stated),3.55 µM (active),–
COc1ccc(NC(=O)N2CC[C@@]3(CCCN(C(=O)c4c(C)noc4C)C3)C2)cc1,–,49.9% (inactive)
Nc1nc(N)[n+]([O-])c(N)c1NCO,–,33.1% [at 11.4 µM] (inactive)
O=S1(=O)[C@H]([C@H]2CC3c4ccccc4C2c2ccccc23)[C@@H](N2CCCCC2)[C@@H]1c1ccccc1,2.51 µM (active),–
O=C1Nc2ccc(F)cc2C12SCCS2,11.2 µM (active),–
COc1ccc2nc(NCN3C(=O)c4ccccc4C3=O)sc2c1,2.51 µM (active),–
O=C(O)CCCCCn1c(SCC(=O)N2CCCC2)nc2ccsc2c1=O,–,16.5% (inactive)
CCC1OC23CCCCC2C(C#N)(C(=N)O3)C1(C#N)C#N (configuration not stated),17.8 µM (active),–
COc1ccccc1-c1cc(NCc2cnc(C)cn2)ncn1,15.8 µM (active),–

SMILES,AC50,"activity, negative = inhibition"
Cc1ccc(-n2ccnc2SCC(=O)N(CC(C)C)C2CCS(=O)(=O)C2)c(C)c1 (configuration not stated),10 µM (active),–
CN(C)N1C(N)=C(C#N)C(c2cccnc2)C2=C1CC(C)(C)CC2=O (configuration not stated),–,-55.4% (inactive)
COc1ccc(C(=O)N2CCC3(CC2)CCN(C(c2ccccc2)c2ccccc2)CC3)cc1,–,-41.3% (inactive)
Cc1cc(C)cc(NC(=O)C/C(N)=N/O)c1,–,-15.2% (inactive)
O=C1[C@H]2[C@H]3[C@H](O)[C@H](O)C/C(=N/OC[C@@H](O)COCc4ccco4)[C@H]3CC[C@@H]2C(=O)N1C1CCCCC1,–,-5.34% [at 11.4 µM] (inactive)
CCCCC(=O)Nc1ccc(C(=O)NNC(=O)CCc2ccccc2)cc1,–,-4.99% (inactive)
c1ccn(-c2ccc(N3CCOCC3)cc2)c1,–,-16.5% (inactive)
Cc1ccc(CN2CC34C=CC(O3)C(C(=O)NCc3ccco3)C4C2=O)cc1 (configuration not stated),14.1 µM (active),–
CCNC(=O)NC(=O)CSc1nc2ccccc2n1CC(C)C,5.62 µM (active),–
c1ccc(CNc2ccnc(-c3ccc4c(c3)OCO4)n2)cc1,2 µM (active),–
O=C(O)c1ccc(NS(=O)(=O)Cc2ccccc2)cc1,–,-9.9% [at 11.4 µM] (inactive)
CCC(CC)C(=O)c1c[nH]c(C(=O)NCCCN2CCOCC2)c1,–,17.8% (inactive)
O=c1c(-c2cccs2)nc2cncnc2n1Cc1ccccc1,1 µM (active),–
O=C(Oc1ccccc1)N1CCC2(CC1)CN(c1ncccn1)C2,–,-27.7% (inactive)
O=C1Nc2ccc([N+](=O)[O-])cc2C1(O)N1CCCCCC1 (configuration not stated),10 µM (active),–
COc1cccc(NC(=O)c2oc3ccccc3c2NC(=O)c2ccc3c(c2)OCO3)c1,3.55 µM (active),–
Cc1ccc(NC(=O)c2nnn(-c3cc(C)cc(C)c3)c2N)cc1,3.98 µM (active),–
Cc1ccc(OCC(O)CNC(=O)c2ccccc2C(=O)O)cc1 (configuration not stated),20 µM (active),–
O=C(Cc1ccc(Br)cc1)Nc1ccccc1Sc1ccccc1,0.178 µM (active),–
O=C(Cc1ncc(C(F)(F)F)cc1Cl)Nc1cccc(Br)c1,2.82 µM (active),–
CCN(CC)CC[n+]1ccc2c(C)c3[nH]c4ccccc4c3c(C)c2c1,–,2.93% [at 11.4 µM] (inactive)
CN(C)Cc1ccccc1-c1cncnc1NCc1cccs1,–,-4.64% (inactive)
COC(=O)C/C=C\[C@@H](C)[C@@H](/C=N\OC[C@@H](O)COCc1ccco1)OC,–,-19.2% [at 11.4 µM] (inactive)
COc1ncc2nc(-c3ccc(Cl)cc3)c(=O)n(C[C@H]3CCCO3)c2n1,10 µM (active),–
O=S(=O)(Nc1nc(-c2sccc2Cl)cs1)c1cc(Cl)ccc1Cl,0.2 µM (active),–

SMILES,AC50,"activity, negative = inhibition"
CCc1nn(C)c(-c2n[nH]c(=S)n2N)c1Cl,–,-20.1% (inactive)
O=c1n(-c2ccccc2)c(=O)n2n1CC[C@H]1/C(=N\OC[C@@H](O)COCc3ccco3)[C@H]3O[C@@H]3[C@@H](O)[C@@H]12,–,18.2% [at 11.4 µM] (inactive) and 1.03% [at 11.4 µM] (inactive)
COc1ccc(C2C(C(=O)c3ccco3)=C(O)C(=O)N2Cc2cccnc2)cc1OC (configuration not stated),–,-13.2% (inactive)
Cc1ccc(N=Nc2c(O)ccc3cc(S(=O)(=O)O)ccc23)cc1,–,6.68% [at 11.4 µM] (inactive)
Cn1c(=O)n(CCC(=O)O)c2ccccc21,–,4.21% (inactive)
Cc1cc(C)c2c(=O)[nH]c(SCC(=O)N(C)C)nc2n1,–,-0.173% (inactive)
Fc1ccc(Nc2nc(-c3ccoc3)nc3ccccc23)cc1,–,-38.8% (inactive)
CCn1c(CSCc2ccc(C)cc2)nnc1SCC(=O)NCc1ccccc1,14.1 µM (active),–
CCCc1cc2c(cc1NC(=O)c1ccc(Br)cc1)OCO2,0.0794 µM (active),–
CN(C)S(=O)(=O)Oc1cccc(C(=O)Nc2ccccc2Cl)c1,2.82 µM (active),–
O=c1c(-c2cccc(F)c2)nc2cncnc2n1C1CC1,–,-28.1% (inactive)
c1ccc(C[C@@H](Nc2cccnc2)c2ccccc2)cc1,1 µM (active),–
CCN1C(=O)/C(=C/C=C2/SCCN2C)SC1=S,14.1 µM (active),–
Cn1cnc([N+](=O)[O-])c1Sc1nc(N)nc2c1ncn2Cc1ccccc1,–,21.2% [at 11.4 µM] (inactive)
CS(=O)(=O)c1ccc([C@H](O)[C@H](CO)NC(=O)C(Cl)Cl)cc1,–,-51.5% [at 25.6 µM] (inactive)
O=C(Nc1cccc(Cl)c1)Nn1cnnc1,–,11.3% [at 11.4 µM] (inactive)
COc1ccc(-c2cc(CNC(C)=O)on2)cc1,inactive,–
CCOc1ccc(C2=Nn3c(nnc3-c3ccco3)SC2)cc1,3.16 µM (active),–
CN(C)S(=O)(=O)c1ccc(NC(=O)COC(=O)c2ccccn2)cc1,–,-16% (inactive)
CC(CCc1ccccc1)NC(=O)C(=O)NCCO (configuration not stated),31.6 µM (active),–
COc1cc(OC)cc(C(=O)NC(=S)Nc2ccc(Cl)c(C(=O)O)c2)c1,–,-28.3% (inactive)
O=C(NCCCN1CCN(C2CCCCC2)CC1)Nc1ccccc1C(F)(F)F,–,33.2% (inactive)
